# Screening results deposited in PubChem by National Center for Advancing Translational Sciences (NCATS).
# Most compounds without a hit are left out; they make up all but 12% or so of the library.
# JMJD2A Tudor: inhibitors of human JMJD2A Tudor domain | 390,000 compounds, 4.4% hits | Potency, µM (highest dose often 114 µM), inactives show top-dose activity change, negative = inhibition, hits mostly inhibitors | O75164 | AlphaScreen JMJD2A-Tudor / H3K4me3 peptide binding | AID 504339; further: on the % scale 0 is the no-effect control and ±100 the full control effect; nearly all actives have a fitted effect of over 50% in size
# HP1b binding inh: HP1-beta chromodomain-methylated histone interaction inhibition. P83916. AlphaScreen HP1-beta / biotin-H3K9me3 peptide binding. Potency, µM (titrated, usually from 114 µM), inactives show at the top dose activity change, negative = inhibition, most hits filed as inhibitors. 390,000 compounds, 0.56% hits; further: nearly all actives have a fitted effect of over 70% in size
#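 Compound inhibition of the preformed complex between 50 nM HP1-beta and 50 nM biotinylated H3K9me3 peptide was read by AlphaScreen. Buffer was PBS pH 7.4 with 0.01% Tween-20. Incubations ran 30 min at room temperature, with 10 ug/mL donor/acceptor beads.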
# G9a block: G9a (human) methyltransferase inhibition; Q96KQ7; G9a H3K9 monomethylation, AlphaScreen, 2 h; Potency, µM (series often up to 102 µM), for the others: at the highest dose activity, negative = inhibition, hits mostly inhibitors; 350,000 compounds, 8.8% hits; further: on the % scale 0 is the no-effect control and ±100 the full control effect; nearly all actives have a fitted effect of over 75% in size
#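 G9a (20 nM) preincubated 15 min RT with compounds, then 500 nM biotinylated H3K9 peptide and 20 uM SAM added; 2 h RT reaction. Monomethyl-H3K9 product detected by AlphaScreen with anti-H3K9me1 antibody, streptavidin donor and anti-rabbit IgG acceptor beads.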
# Sfp inh: blocks B. subtilis Sfp PPTase activity. Q9F4F7. Biochemical Sfp PPTase activity, qHTS. AID 1490. Potency, µM, for inactives: largest response in the series, negative = inhibition, usual class: inhibitors. 310,000 compounds, 3.5% hits;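 further: the enzyme is Sfp with the accession as filed and its product quenches rhodamine fluorescence; 0% = enzyme reaction without inhibitor and -100% = no enzyme wells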
#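 After 15 min at room temperature with compound, 15 nM Sfp received 5 uM rhodamine-CoA plus 12.5 uM BHQ-2-ybbR (50 mM Hepes pH 7.6, 10 mM MgCl2). Rate came from the fluorescence difference over 30 min, ex 525/em 598 nm.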
# BAZ2B inh: BAZ2B (human) inhibition. Q9UIF8. AlphaScreen BAZ2B-H3K14Ac peptide displacement. Potency, µM (doses to about 114 µM), for the others: at the top dose activity change, negative = inhibition, most hits filed as inhibitors. 360,000 compounds, 4.4% hits. AID 504333; further: on the % scale 0 is the no-effect control and ±100 the full control effect; nearly all actives have a fitted effect of over 60% in size
#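 Complex of BAZ2B and biotin-H3K14Ac (50 nM apiece) forms over 30 min at RT, then faces library compounds up to 110 uM for another 30 min; AlphaScreen beads added, 20 min dark incubation, luminescence read.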
# Starred values were filed as active, the others as inactive; ? = inconclusive; nt = no result shown; [ ] = another dose, or the depositor's remark. The call rests on the fitted dose curve; in most records, active means well fitted curve in the direction sought with a large enough effect; inconclusive means small, poorly fitted or top-dose-only effect, or another doubt; inactive means no such curve, though single readings can be large; an effect the other way counts as inactive or inconclusive. Potency means the concentration at half of the fitted maximal effect.
SMILES,JMJD2A Tudor,HP1b binding inh,G9a block,Sfp inh,BAZ2B inh
COc1ccc(OC)c(C(=O)NC(CC(N)=O)c2ccc(N3CCCCCC3)c([N+](=O)[O-])c2)c1 (stereo not drawn),?,-6.5%,?,3.5%,50.1µM*
CCOC(=O)c1cc2c(=O)n3ccccc3nc2n(CC2CCCO2)c1=NC(=O)c1ccc(OCC)cc1 (stereo not drawn),9.9%,41.6%,14.3%[59 µM],nt,8.3%
Cc1ccc(S(=O)(=O)N2CCN(C(C)CC(=O)O)CC2)cc1 (stereo not drawn),5.62µM*,?,28.2µM*,?,50.1µM*
Nc1[nH]c(=S)[nH]c(=O)c1-c1ccccc1,35.5µM*,-28.1%,?,-74.6%,0.5%
CCOc1ccc(NC(=O)CCn2cccn2)cc1,-11.3%,19.0%,21.5%[59 µM],nt,-7.8%
Cc1nnc(SCC2=C(C(=O)O)N3C(=O)C(NC(=O)c4cccc(F)c4F)C3SC2)s1 (stereo not drawn),-21.6%,10.7%,?,56.2µM*,?
Cc1ccc(-c2nc(C#N)c(NCc3ccco3)o2)cc1,4.1%,3.9%,-28.4%[59 µM],1.7%,-31.0%
Cc1ccc(C)c(NC(=S)NCCc2c[nH]c3ccccc23)c1,?,?,?,20.2%,44.7µM*
COc1ccc(OC(=O)C2CC(=O)N(c3ccc(C)cc3)C2)cc1 (stereo not drawn),15.5%,24.6%,?,1.1%,1.0%
Cc1ccc2cc(C(c3nnnn3C3CCCC3)N(Cc3cccnc3)Cc3ccco3)c(=O)[nH]c2c1 (stereo not drawn),?,17.1%,20µM*,10µM*,-36.7%
CCOC(=O)c1cccc(NC(=O)CSc2nnc(COc3ccccc3)n2CC)c1,-16.3%,17.7%,17.5%[2.33 µM],15.0%,3.9%
CCNc1ccc(S(N)(=O)=O)cc1[N+](=O)[O-],0.0%,-1.5%,3.55µM*,4.3%,-5.7%
Cc1nn(-c2ccccc2)c(OC(=O)C(C)C)c1Sc1ccccc1,?,12.2%,1.58µM*,nt,-7.2%
Cn1ccc2cc(-c3csc(N4CCC(C(N)=O)CC4)n3)ccc21,-7.1%,50.0%,-25.0%[12.7 µM],nt,50.1µM*
Cn1cccc1/C=N/N1CCN(Cc2cccc3ccccc23)CC1,31.6µM*,?,25.1µM*,?,22.4µM*
Cc1ccc(C2C(C(=O)c3sc(C)nc3C)=C(O)C(=O)N2CCN2CCOCC2)o1 (stereo not drawn),?,4.5%,35.5µM*,-9.1%,-33.2%
CN(C)c1cccc(NC2=CC(=[N+]3CCOCC3)CC(C)(C)C2)c1,89.1µM*,-6.9%,11.2µM*,-0.9%,?
Cc1cccc(CCNC(=O)Cn2ncc3c(=O)oc4ccccc4c32)c1,-22.0%,36.4%,-27.6%[59 µM],nt,nt
CSc1ccc(C2NC(=O)c3c(sc4c3CCN(C)C4)N2)cc1 (stereo not drawn),?,1.1%,39.8µM*,?,-33.7%
COc1c(Cl)cc(C(=O)NN)cc1Cl,-4.5%,30.4%,nt,50.1µM*,3.9%
COc1ccc(-n2nc3ccc(NC(=O)c4cc5ccccc5o4)cc3n2)cc1Cl,-14.7%,32.9%,-27.3%[59 µM],nt,2.9%
Cn1c(-c2ccc(F)cc2)cnc1SCC(=O)Nc1ccccc1N1CCOCC1,-27.8%,18.0%,44.7µM*,-3.6%,?
CCc1ccc(-n2nc(CO)c(C(=O)NCCOC)n2)cc1,-6.0%,25.4%,8.1%[59 µM],nt,-1.1%
CCc1cc2c(cc3c(=O)n(CC(=O)NC(C)c4ccccc4)ncn32)s1 (stereo not drawn),100µM*,8.8%,-2.8%[59 µM],nt,-6.9%
O=[N+]([O-])c1cc(F)cc(F)c1Nc1ccc(F)cc1,35.5µM*,?,nt,nt,nt
SMILES,JMJD2A Tudor,HP1b binding inh,G9a block,Sfp inh,BAZ2B inh
COc1ccc(C)cc1NC(=O)C(Sc1nnc(Nc2cc(C)ccc2OC)s1)c1ccccc1 (stereo not drawn),?,5.6%,3.55µM*,5.2%,-33.6%
CC(Sc1nc2ccccc2o1)C(=O)O (stereo not drawn),0.7%,37.4%,50.1µM*,12.7%,-7.1%
CCOc1cc(C(=O)OCc2cc(=O)n3nc(CC)sc3n2)cc(OCC)c1OCC,-17.0%,16.1%,6.4%[59 µM],nt,-19.7%
O=C(Nc1ccc(N2CCCC2)c(Cl)c1)c1ccc([N+](=O)[O-])cc1,-27.5%,-3.0%,-8.8%[59 µM],-2.2%,3.2%
Cc1ccc(C)c(N2CCN(c3ccc(N4C(=O)COCC4=O)cc3[N+](=O)[O-])CC2)c1,-22.8%,15.7%,-6.2%,0.5%,-25.3%
Cc1ccc(C(=O)CC2(O)C(=O)N(Cc3ccccc3)c3ccccc32)c(C)c1 (stereo not drawn),39.8µM*,?,2.24µM*,nt,10µM*
CN(C)NC(=S)NC1(C)CCS(=O)(=O)C1 (stereo not drawn),-12.8%,11.3%,-132.4%[59 µM],89.1µM*,?
O=C(Nc1ccc(Br)cn1)c1cccc(-c2cc3ccccc3oc2=O)c1,-30.5%,-1.8%,25.1µM*,-14.4%,?
O=C1/C(=C/c2ccccn2)SC(=S)N1Nc1ncc(C(F)(F)F)cc1Cl,50.1µM*,?,nt,nt,nt
Clc1cccc(CSc2nnc(-c3ccccn3)n2Cc2ccco2)c1,-26.4%,19.0%,?,-20.3%,?
CCOC(=O)c1c(NC(=O)CNCCOC)sc2c1CCCC2,-15.3%[11.4 µM],9.2%,-2.3%[59 µM],-1.9%,-24.8%
CCOc1ccc(/C=C2\SC(=S)N(C(C(=O)O)c3ccccc3)C2=O)cc1OC (stereo not drawn),-29.1%,16.1%,?,56.2µM*,?
CC(C)CCOc1ccc(Cn2c(=O)oc3ccccc32)cc1,10.1%,33.3%,15.1%[59 µM],nt,3.7%
O=C(Nc1ccc(Cl)cc1)c1ccc2nsnc2c1,-5.8%,44.1%,-7.4%[59 µM],17.7%,-9.5%
CNC(=O)c1[nH]cnc1C(=O)Nc1ccccc1,-23.2%,22.1%,5.3%[0.501 µM],nt,?
O=C(O)C1=CC[C@@H](c2ccc(Cl)cc2)N(S(=O)(=O)c2ccc(Cl)cc2)C1,-14.8%,37.5%,-11.6%[2.33 µM],nt,-5.1%
Cc1cc(C)c2c(CC(=O)Nc3c(C(=O)c4ccc(F)cc4)oc4ccccc34)coc2c1,-21.5%,58.3%,5.7%[59 µM],nt,-6.5%
Cc1ccc(SCCOCCN2CCc3ccccc3C2)cc1,39.8µM*,?,?,-18.3%,-37.0%
COc1ccc(S(=O)(=O)N2CCN(C(=S)NCCc3ccccc3)CC2)cc1,-16.1%,27.5%,-6.2%[12.7 µM],6.3%,-21.0%
COc1ccccc1NC(=O)c1c(NCc2ccc(C)o2)sc2c1CCC(C)C2 (stereo not drawn),?,-5.5%,8.91µM*,nt,-32.6%
COc1ccc(N=C(C)C2=C(O)CSC2=O)cc1,-15.2%,2.2%,39.8µM*,?,0.6%
CC(=O)N1CCc2cc(Br)cc(S(=O)(=O)N3CCC(C(=O)O)CC3)c21,-13.1%,-0.1%,50.1µM*,19.7%,-29.7%
